Reference: the supplement of paper PMC12350171
Counter-ions that a name gives are not always drawn.

Assays:
Details in all cases: 20 µM
[1] = system: Salmonella enterica typhimurium; experiment: growth AUC normalised to DMSO control (fraction of control); higher = less growth inhibition, active = hit call of the paper
Procedure, shortened: (§1)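 Pathogens passaged twice anaerobically were inoculated at a starting OD578 of 0.01 into pre-reduced mGAM plates with drug at 20 μM and 1% DMSO, sealed with breathable membranes. Haemophilus parainfluenzae medium was supplemented with hemin and NAD. OD578 was read hourly for 24 h, with three biological replicates. Growth-curve AUC was computed by the trapezoidal rule up to the exponential-to-stationary transition and normalised to DMSO controls on the same plate.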

Shigella flexneri = experiment: as above
Procedure, shortened: as §1

Vibrio cholerae = experiment: as above
Procedure, shortened: as §1

[2] = system: Yersinia pseudotuberculosis; experiment: as above
Procedure, shortened: as §1

P. vulgatus RND KO = experiment: growth AUC normalised to DMSO control (median) (fraction of control); higher = less growth inhibition, active = hit call of the paper
Procedure, shortened: (§2)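 Strains were passaged twice overnight without oxygen, then grown in mGAM in 96-well plates with each approved-drug library compound at 20 μM and 1% DMSO, starting at OD578 0.01. OD578 was read hourly for 24 h inside an anaerobic incubator. Curves were truncated at entry into stationary phase, and the trapezoidal-rule area under the curve was normalised to same-plate vehicle wells. The value is the median across three biological replicates.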

P. vulgatus WT = experiment: as above
Procedure, shortened: as §2

[3] = system: S. enterica typhimurium WT; experiment: as above
Procedure, shortened: as §2

[4] = system: S. enterica typhimurium tolC KO; experiment: as above
Procedure, shortened: as §2

Measured: growth AUC normalised to DMSO control
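Throughout, for growth AUC normalised to DMSO control (median): active when median AUC fell below 0.1.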

COc1ccc2[nH]c([S+]([O-])Cc3ncc(C)c(OC)c3C)nc2c1 (stereo not given) [Omeprazole]
inactive: [1] 0.958 | Shigella flexneri 0.998 | Vibrio cholerae 1.05 | [2] 1 | P. vulgatus RND KO 1.02 | P. vulgatus WT 1.03 | [3] 1 | [4] 0.952

Nc1ccn([C@@H]2O[C@H](CO)[C@@H](O)[C@@H]2O)c(=O)n1 [Cytarabine]
inactive: [1] 1 | Shigella flexneri 0.998 | Vibrio cholerae 1 | [2] 0.986 | P. vulgatus RND KO 0.993 | P. vulgatus WT 0.989 | [3] 0.998 | [4] 0.997

Nc1nc(NC2CC2)c2ncn([C@H]3C=C[C@@H](CO)C3)c2n1 [Abacavir sulfate]
inactive: [1] 1.01 | Shigella flexneri 0.989 | Vibrio cholerae 0.989 | [2] 0.971 | P. vulgatus RND KO 0.989 | P. vulgatus WT 1.01 | [3] 1.01 | [4] 1

O=C(O)CNC(=O)C(CS)Cc1ccccc1 (stereo not given) [Thiorphan]
inactive: [1] 1.02 | Shigella flexneri 1.05 | Vibrio cholerae 1.08 | [2] 1.01 | P. vulgatus RND KO 0.993 | P. vulgatus WT 1 | [3] 0.997 | [4] 0.995

CCN1CCN(C(=O)N[C@@H](C(=O)N[C@@H]2C(=O)N3C(C(=O)O)=C(CSc4nnnn4C)CS[C@H]23)c2ccc(O)cc2)C(=O)C1=O [Cefoperazone dihydrate]
active: [1] 0.0254 | Shigella flexneri 0.0208 | Vibrio cholerae 0.0794 | [2] 0.16 | P. vulgatus RND KO 0.00991 | P. vulgatus WT 0.00365 | [4] 0.00245
inactive: [3] 0.144

CN(N=O)C(=O)N[C@H]1C(O)O[C@H](CO)[C@@H](O)[C@@H]1O (mixture of isomers) [Streptozotocin]
active: [1] 0.659 | Shigella flexneri 0.0254 | Vibrio cholerae 0.141 | [2] 0.0388 | P. vulgatus RND KO 0.0955 | P. vulgatus WT 0.0778
inactive: [3] 0.725 | [4] 0.694

Cc1cn([C@H]2C=C[C@@H](CO)O2)c(=O)[nH]c1=O [Stavudine]
inactive: [1] 1.01 | Shigella flexneri 1.03 | Vibrio cholerae 1.03 | [2] 0.992 | P. vulgatus RND KO 1 | P. vulgatus WT 1.05 | [3] 1.03 | [4] 1.02

CN(C)CCC(c1ccccc1)c1ccccn1 (stereo not given) [Pheniramine maleate]
inactive: [1] 0.996 | Shigella flexneri 1.04 | Vibrio cholerae 0.997 | [2] 1.01 | P. vulgatus RND KO 1.01 | P. vulgatus WT 1.02 | [3] 0.999 | [4] 1.01

Cc1ccnc(NS(=O)(=O)c2ccc(N)cc2)n1 [Sulfamerazine]
inactive: [1] 0.973 | Shigella flexneri 1.03 | Vibrio cholerae 0.977 | [2] 1.01 | P. vulgatus RND KO 0.988 | P. vulgatus WT 1.01 | [3] 0.986 | [4] 0.998

COc1ccc(/C=C/C(=O)Nc2ccccc2C(=O)O)cc1OC [Tranilast]
inactive: [1] 0.999 | Shigella flexneri 0.973 | Vibrio cholerae 0.992 | [2] 1.01 | P. vulgatus RND KO 0.999 | P. vulgatus WT 1.02 | [3] 1.04 | [4] 0.952

CCCN(CCC)CCc1cccc2c1CC(=O)N2 [Ropinirole hydrochloride]
inactive: [1] 0.997 | Shigella flexneri 1.02 | Vibrio cholerae 0.976 | [2] 0.985 | P. vulgatus RND KO 1.03 | P. vulgatus WT 1.04 | [3] 1 | [4] 0.988

Clc1cc(Cl)c(OCC#CI)cc1Cl [Haloprogin]
inactive: [1] 1.02 | Shigella flexneri 1.02 | Vibrio cholerae 1.05 | [2] 0.973 | P. vulgatus RND KO 1.01 | P. vulgatus WT 1.08 | [3] 1.04 | [4] 0.993

O=P(O)(O)C(Cl)(Cl)P(=O)(O)O [Clodronate disodium]
inactive: [1] 0.986 | Shigella flexneri 0.993 | Vibrio cholerae 0.964 | [2] 0.991 | P. vulgatus RND KO 1 | P. vulgatus WT 1.01 | [3] 0.997 | [4] 0.986

CC(=O)[C@@]1(O)CC[C@H]2[C@@H]3C[C@H](C)C4=CC(=O)C=C[C@]4(C)[C@@]3(F)[C@@H](O)C[C@@]21C [Fluorometholone]
inactive: [1] 1.01 | Shigella flexneri 1.03 | Vibrio cholerae 1.05 | [2] 1 | P. vulgatus RND KO 1 | P. vulgatus WT 1.01 | [3] 1 | [4] 0.987

CCCNC(C)(C)COC(=O)c1ccccc1 [Meprylcaine hydrochloride]
inactive: [1] 0.996 | Shigella flexneri 1.02 | Vibrio cholerae 1.01 | [2] 1.01 | P. vulgatus RND KO 0.984 | P. vulgatus WT 1.01 | [3] 1 | [4] 0.995

CO[C@H]1C[C@H](O[C@H]2[C@H](C)[C@@H](O[C@@H]3O[C@H](C)C[C@H](N(C)C)[C@H]3OC(C)=O)[C@@H](C)C[C@@]3(CO3)C(=O)[C@H](C)[C@@H](OC(C)=O)[C@@H](C)[C@@H](C)OC(=O)[C@@H]2C)O[C@@H](C)[C@@H]1OC(C)=O [Troleandomycin]
active: P. vulgatus RND KO 0.0116 | P. vulgatus WT 0.00916
inactive: [1] 0.998 | Shigella flexneri 1.01 | Vibrio cholerae 0.882 | [2] 0.999 | [3] 0.988 | [4] 0.207

Cc1ccc(C)c(OCCCC(C)(C)C(=O)O)c1 [Gemfibrozil]
inactive: [1] 0.997 | Shigella flexneri 0.972 | Vibrio cholerae 0.983 | [2] 1 | P. vulgatus RND KO 0.969 | P. vulgatus WT 0.972 | [3] 1 | [4] 0.977

N=C(N)N1CCc2ccccc2C1 [Debrisoquin sulfate]
inactive: [1] 0.995 | Shigella flexneri 0.975 | Vibrio cholerae 1.01 | [2] 1.01 | P. vulgatus RND KO 1.02 | P. vulgatus WT 1.01 | [3] 1 | [4] 1

CCC[C@@H]1C[C@@H](C(=O)N[C@@H]([C@H]2O[C@H](SC)[C@H](O)[C@@H](O)[C@H]2O)[C@H](C)Cl)N(C)C1 [Clindamycin hydrochloride]
inactive: [3] 0.835 | [4] 0.437
active: [1] 0.722 | Shigella flexneri 0.648 | Vibrio cholerae 0.143 | [2] 0.0588 | P. vulgatus RND KO 0.0135 | P. vulgatus WT 0.0132

O=C(CCCN1CCC(O)(c2ccc(Cl)cc2)CC1)c1ccc(F)cc1 [Haloperidol]
inactive: [1] 0.976 | Shigella flexneri 0.966 | Vibrio cholerae 0.97 | [2] 0.966 | P. vulgatus RND KO 0.965 | P. vulgatus WT 0.963 | [3] 0.998 | [4] 0.962

Cc1cnc(C(=O)O)c[n+]1[O-] [Acipimox]
inactive: [1] 0.983 | Shigella flexneri 1 | Vibrio cholerae 0.982 | [2] 0.969 | P. vulgatus RND KO 1 | P. vulgatus WT 0.994 | [3] 1.01 | [4] 0.992

Cc1cccc(Nc2ccncc2S(=O)(=O)NC(=O)NC(C)C)c1 [Torsemide]
inactive: [1] 1 | Shigella flexneri 1.04 | Vibrio cholerae 1.01 | [2] 1.01 | P. vulgatus RND KO 1.04 | P. vulgatus WT 1.05 | [3] 1.01 | [4] 1

CO[C@@]1(NC(=O)C2SC(=C(C(N)=O)C(=O)O)S2)C(=O)N2C(C(=O)O)=C(CSc3nnnn3C)CS[C@@H]21 (stereo not given in full) [Cefotetan]
active: [1] 0.00234 | Shigella flexneri 0.0192 | Vibrio cholerae 0.186 | [2] 0.0842 | P. vulgatus RND KO 0.0118 | P. vulgatus WT 0.0068 | [3] 0.00563 | [4] 0.00413

COc1ccccc1OCC(O)CN1CCN(CC(=O)Nc2c(C)cccc2C)CC1 (stereo not given) [Ranolazine]
inactive: [1] 1 | Shigella flexneri 1 | Vibrio cholerae 1.01 | [2] 1.01 | P. vulgatus RND KO 0.994 | P. vulgatus WT 1 | [3] 0.998 | [4] 0.998

Clc1ccccc1C(c1ccccc1)(c1ccccc1)n1ccnc1 [Clotrimazole]
inactive: [1] 0.992 | Shigella flexneri 1.02 | Vibrio cholerae 0.932 | [2] 0.985 | P. vulgatus RND KO 0.952 | P. vulgatus WT 0.954 | [3] 0.995 | [4] 0.829

CC(C)NC[C@@H](O)COc1ccc(CC(N)=O)cc1 [(R,+) Atenolol]
inactive: [1] 1.01 | Shigella flexneri 1.06 | Vibrio cholerae 1.07 | [2] 1.02 | P. vulgatus RND KO 1.04 | P. vulgatus WT 1.01 | [3] 1.02 | [4] 0.986

COc1cc2nc(N(C)CCCNC(=O)C3CCCO3)nc(N)c2cc1OC (stereo not given) [Alfuzosin hydrochloride]
inactive: [1] 1.01 | Shigella flexneri 1.03 | Vibrio cholerae 1.06 | [2] 0.978 | P. vulgatus RND KO 1.02 | P. vulgatus WT 1.08 | [3] 1.01 | [4] 1.01

CC(C)NNC(=O)c1ccncc1 [Iproniazide phosphate]
inactive: [1] 1.01 | Shigella flexneri 1 | Vibrio cholerae 0.997 | [2] 1.02 | P. vulgatus RND KO 1.02 | P. vulgatus WT 1.03 | [3] 1.02 | [4] 0.992

CC(C(O)c1ccc(O)cc1)N1CCC(Cc2ccccc2)CC1 (stereo not given) [Ifenprodil tartrate]
inactive: [1] 1 | Shigella flexneri 1.05 | Vibrio cholerae 1.03 | [2] 1 | P. vulgatus RND KO 1.03 | P. vulgatus WT 1.02 | [3] 1.01 | [4] 1

CCc1nc(N)nc(N)c1-c1ccc(Cl)cc1 [Pyrimethamine]
inactive: Vibrio cholerae 0.908 | [2] 0.932 | P. vulgatus RND KO 0.57 | P. vulgatus WT 0.288 | [3] 0.93 | [4] 0.66
active: [1] 0.915 | Shigella flexneri 0.851
